# Tb PFK inh-1: T. brucei PFK enzyme inhibition. O15648. T. brucei PFK, ADP-Glo luminescence. Potency, µM (highest dose often 57.5 µM), inactives show top-dose activity, negative = inhibition, hits mostly inhibitors. actives 0.17% (n = 330,000). AID 485367;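 further: potency means the concentration at half of the fitted maximal effect; 0% = uninhibited 1x PFK enzyme wells and -100% = no-enzyme wells; nearly all actives have a fitted effect of over 60% in size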
#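 ADP-Glo luminescence quantified ADP after 45 min at room temperature, with 1.25 nM T. brucei PFK, 0.1 mM ATP and 0.5 mM fructose-6-phosphate in pH 8.0 TEA buffer. qHTS titrations up to 57 µM; curves classified by quality.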
# Pin1 inhibitor: inhibitors of human Pin1; Q13526; Pin1 FP peptide displacement, HiFluor488, 10 min; Potency, µM (series often up to 115 µM), for inactives: top-dose activity, negative = inhibition, actives largely listed as inhibitors; actives 0.009% (n = 390,000); AID 504891; active means well fitted inhibition curve with a large enough effect in the polarisation, with a control signal flat, not every such curve was filed as active; inconclusive means small, poorly fitted or top-dose-only effect, or effect the other way, or a change in a side signal; inactive means no such curve, though single readings can be large or run the other way; the % refers to the polarisation; further: potency means the concentration at half of the fitted maximal effect; on the % scale 0 is the no-effect control and ±100 the full control effect
# PGK inhibitor: inhibitors of T. brucei phosphoglycerate kinase; actives 0.043% (n = 380,000); AID 602233; Potency, µM (series often up to 57.5 µM), for the others: at the top dose activity change, negative = inhibition, usual class: inhibitors; PGK/GAPDH coupled, Kinase-Glo luminescence, 60 min; further: potency means the concentration at half of the fitted maximal effect; on the % scale 0 is the no-effect control and ±100 the full control effect; nearly all actives have a fitted effect of over 60% in size
#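 Luminescent ATP detection (Kinase-Glo Plus) follows a 60-minute room-temperature incubation, with wells lacking PGK as controls. Buffer: 100 mM TEA (pH 7.6), 5 mM MgCl2, 0.01% Tween-20. Coupling enzyme GAPDH (100 nM final) supplies unstable 1,3-BPG in-well.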
# USP2a block: blocks human ubiquitin-specific protease USP2a. O75604. USP2 core, Ub-CHOP2 coupled fluorogenic reporter, 485/531. actives 0.01% (n = 330,000). Potency, µM (titrated, usually from 38.3 µM), inactives show at the highest dose activity change, negative = inhibition, most hits filed as inhibitors;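 further: potency means the concentration at half of the fitted maximal effect; plate controls were DMSO wells for no effect and full inhibition by NEM control for full effect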
# Target sequence (O75604 whole entry, looked up): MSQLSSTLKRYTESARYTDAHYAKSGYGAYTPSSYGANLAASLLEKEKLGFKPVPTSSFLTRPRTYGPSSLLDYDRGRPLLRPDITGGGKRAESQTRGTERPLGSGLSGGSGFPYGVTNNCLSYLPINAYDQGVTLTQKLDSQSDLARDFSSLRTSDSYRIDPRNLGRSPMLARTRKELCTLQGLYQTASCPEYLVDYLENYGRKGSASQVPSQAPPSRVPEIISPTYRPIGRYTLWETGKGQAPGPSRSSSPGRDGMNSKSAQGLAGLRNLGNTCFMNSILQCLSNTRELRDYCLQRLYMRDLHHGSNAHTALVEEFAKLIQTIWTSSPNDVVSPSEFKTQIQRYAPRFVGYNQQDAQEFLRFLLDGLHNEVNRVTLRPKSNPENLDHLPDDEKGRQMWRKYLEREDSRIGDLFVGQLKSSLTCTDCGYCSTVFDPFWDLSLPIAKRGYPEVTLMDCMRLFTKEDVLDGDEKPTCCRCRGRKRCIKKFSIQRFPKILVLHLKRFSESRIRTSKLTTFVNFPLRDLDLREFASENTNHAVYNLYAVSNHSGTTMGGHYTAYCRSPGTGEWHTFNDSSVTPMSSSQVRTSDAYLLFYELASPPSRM
#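 Cell-free coupled assay: 10nM USP2 core preincubated 30min RT with compound in Tris-HCl pH 8.0/CaCl2/CHAPS buffer, then 25nM Ub-CHOP2 and 25nM reporter substrate; fluorescence (Ex 485/Em 531) read after 60min RT, normalized to NEM inhibition, concentration-response curves fitted.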
# PI4K2A block: inhibitors of human PI4K2A; purified PI4K2A, ADP-Glo luminescence, 1 h; active compounds read low; activity change, negative = inhibition, % at 76.9 µM; actives 0.13% (n = 420,000); AID 1346378; in the data active means activity change below about -50%; inconclusive means mostly about -30% to -49%;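 further: -100% = wells without enzyme as full effect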
#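 In this quantitative HTS, ADP production by PI4K2A was quantified luminescently after 1 h at ambient temperature; 100 microM adenosine served as plate-quality control.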
# TbPFK ATP: Tb phosphofructokinase inhibition, orthogonal luminescence; shares compounds with Tb PFK inh-1; Tb PFK enzyme, ATP depletion, Kinase-Glo Plus luminescence; Potency, µM (doses to about 57.5 µM), for inactives: at the highest dose inhibition; actives 47% (n = 1,100); AID 504636; calls by dose curve; further: potency means the concentration at half of the fitted maximal effect; nearly all actives have a fitted effect of over 60% in size
# Tb PFK inh-2: validation of T. brucei phosphofructokinase inhibitors. shares compounds with Tb PFK inh-1. purified T. brucei PFK, ADP-Glo luminescence, 45 min. Potency, µM (top dose mostly 57.5 µM), without a hit: at the top dose activity change, negative = inhibition, actives largely listed as inhibitors. actives 41% (n = 1,100). AID 504637;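 further: potency means the concentration at half of the fitted maximal effect; plate controls were full PFK enzyme control for no effect and no enzyme control for full effect; nearly all actives have a fitted effect of over 60% in size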
# Starred values were filed as active, the others as inactive; i = inactive; ? = inconclusive; / = no result shown. Rows were chosen to be rich in hits. Some 0.28% of all compounds tested hit in one or more screens of this group. Unless noted, the call rests on the fitted dose curve; in most records, active means well fitted curve in the direction sought with a large enough effect; inconclusive means small, poorly fitted or top-dose-only effect, or another doubt; inactive means no such curve, though single readings can be large; an effect the other way counts as inactive or inconclusive.
SMILES,Tb PFK inh-1,Pin1 inhibitor,PGK inhibitor,USP2a block,PI4K2A block,TbPFK ATP,Tb PFK inh-2
Cc1ccc(NC(=S)NCC2CCN(C(C)c3ccccc3)C2)cc1 (stereo unspecified),1%,-6%,-2%,1%,-1,/,/
O=C1Nc2ccccc2N(O)N1c1ccc(Cl)c(Cl)c1,11µM*,-3%,-8%,2%,-1,?,-15%
O=C(COc1ccc(Cl)cc1)OCC(=O)c1ccc[nH]1,?,10%,-3%,-3%,-2,18%,?
CCOC(=O)N(C)OC(=O)Nc1ccc(Cl)c(Cl)c1,1.5µM*,1%,5%,-5%,17,24µM*,?
Cc1cc(C)c(OCC(=O)Nc2cc(C(=O)O)cc(C(=O)O)c2)cc1C,21µM*,-2%,0%,3%,0,8.5µM*,19µM*
Cc1ccc(C2(C)NC(=O)N(CC(=O)Nc3ccc4[nH]c(=O)[nH]c4c3)C2=O)cc1 (stereo unspecified),?,?,0%,2%,-1,/,/
CC[C@@]1(O)C(=O)OCc2c1cc1n(c2=O)Cc2c-1nc1ccccc1c2/C=N/OC(C)(C)C,/,/,/,/,4,/,/
Cn1nnnc1Sc1ncnc2scc(-c3ccccc3C#N)c12,/,6%,/,/,/,/,/
CC/C=C(\C(=O)N[C@@H]1C(=O)N2C(C(=O)OCOC(=O)C(C)(C)C)=C(COC(N)=O)CS[C@H]12)c1csc(N)n1,/,/,/,/,-11,/,/
O=C(O)CCN1C(=O)c2ccc(NC(=O)CCc3ccccc3)cc2C1=O,-6%,-7%,-6%,0%,2,/,/
O=Cc1cn(Cc2ccc([N+](=O)[O-])cc2)c2ccccc12,17µM*,14%,-9%,-6%,-1,?,?
COc1ccc(C2c3c(N)nc(CCCc4ccccc4)nc3Oc3ccc4ccccc4c32)cc1OC (stereo unspecified),/,20%,/,/,/,/,/
CCn1c(C)nc2cc(C(=O)N/N=C/c3ccc(O)c(O)c3O)ccc21,?,?,-12%,5%,-10,?,?
CN(C(=O)Nc1ccc(Cl)c(Cl)c1)c1ccccc1C(=O)O,15µM*,-1%,8%,2%,5,?,?
CC(C)NC(=S)NNc1nc2ccccc2s1,?,-4%,0%,1%,-3,8.5µM*,7.6µM*
CC(=O)N1CCN(c2ccc(NC(=O)c3ccc(Cl)c([N+](=O)[O-])c3)cc2)CC1,?,3%,-1%,0%,-1,?,30µM*
N#Cc1ccc(OCC(=O)Nc2ccc(S(=O)(=O)N3CCOCC3)cc2)cc1,12µM*,4%,-1%,-1%,1,12µM*,30µM*
CC1(c2ccc(Cl)cc2Cl)NC(=O)N(CC(=O)Nc2ccc3[nH]c(=O)[nH]c3c2)C1=O (stereo unspecified),?,?,-8%,1%,-6,?,?
O=C(/C=C/c1ccccc1)Nc1cccc(S(=O)(=O)Nc2ccccc2F)c1,6.7µM*,0%,-7%,2%,-1,4.3µM*,6µM*
CCn1c(N)c(C(=O)NC)sc1=S,?,-3%,i,-1%,-1,9.5µM*,19µM*
NC(=O)C1CCN(c2ncc(-c3ccc4c(c3)OCO4)s2)CC1,/,-12%,/,/,/,/,/
O=C(COC(=O)Cc1ccc(F)cc1)NCc1ccco1,?,-2%,/,0%,0,/,/
Cc1cccc(OCC(=O)Nc2ccc(S(=O)(=O)Nc3onc(C)c3C)cc2)c1C,0%,-9%,-2%,1%,-2,/,/
CN1N=C(C(N)=O)CCC1=O,/,/,/,/,3,/,/
Cc1ccc(C(=O)O)cc1NC(=S)NC(=O)C(c1ccccc1)c1ccccc1,29%,-13%,-1%,3%,2,/,/
SMILES,Tb PFK inh-1,Pin1 inhibitor,PGK inhibitor,USP2a block,PI4K2A block,TbPFK ATP,Tb PFK inh-2
CNCc1ccccc1Sc1cc(O)ccc1O,?,?,-6%,1%,-9,3.4µM*,8.5µM*
NS(=O)(=O)c1ccc(N2CCCCS2(=O)=O)cc1,/,/,/,/,0,/,/
O=C1OC(/C(=C\Nc2ccc(F)cc2F)[N+](=O)[O-])c2ccccc21 (stereo unspecified),?,/,5%,1%,0,3%,-1%
O=C1C2C3C=CC(CO)(O3)C2C(=O)N1c1ccccc1-c1ccccc1 (stereo unspecified),21µM*,2%,-1%,-2%,1,24µM*,?
COc1cc(-c2ccc3ncnc(NCc4nc(C)cs4)c3c2)cc(OC)c1OC,/,-7%,/,/,/,/,/
C=CCN1C(=O)N/C(=C/c2ccc(C)o2)C1=O,17µM*,-8%,/,8%,-5,17µM*,?
CCCCC(=O)O[C@]1(C(=O)CO)[C@@H](C)C[C@H]2[C@@H]3CCC4=CC(=O)C=C[C@]4(C)[C@@]3(F)[C@@H](O)C[C@@]21C,/,/,/,/,-2,/,/
O=c1[nH]sc2cc(F)ccc12,?,-14%,6%,0%,-3,19µM*,27µM*
Cc1cc(C)nc(NS(=O)(=O)c2ccc(NC(=O)c3cc(=O)c4ccccc4o3)cc2)n1,?,-10%,-8%,5%,2,-27%,?
C/C(=N\O)[C@@H](C)NCC(C)(C)CN[C@H](C)/C(C)=N/O,/,/,/,/,-1,/,/
COc1cc(-c2cc(=O)c3c(O)c(OC)c(OC)c(O)c3o2)ccc1O,?,3%,-15%,0%,-14,6µM*,9.5µM*
CCC(/C=C1\Oc2ccc(OC)cc2N1C)=C\c1sc2ccccc2[n+]1CCCS(=O)(=O)[O-],/,13%,-15%,/,-4,/,/
CCc1nnc(NS(=O)(=O)c2ccc(NC(=O)Nc3ccc(OC)cc3)cc2)s1,?,-3%,-6%,-2%,-4,/,/
N#Cc1c(-c2ccc(Cl)cc2)no[n+]1[O-],/,-9%,/,/,/,/,/
C#Cc1ccc(-c2ccccc2F)cc1,/,/,/,/,0,/,/
Cc1ccc(C)c(OCC(=O)Nc2cc(C(=O)O)cc(C(=O)O)c2)c1,?,-4%,-7%,1%,-3,/,/
CNC(=O)CN(CCN(CCN(CC(=O)[O-])CC(=O)NC)CC(=O)[O-])CC(=O)[O-].O.[Gd+3],/,/,/,/,4,/,/
O=C(NC1CCCC1)c1ccc(CSc2nc3ccncc3n2Cc2ccc(F)cc2)cc1,?,10%,-4%,2%,1,?,27µM*
O=[S+]([O-])(c1ccc2c(c1)OCCO2)N1CCN([S+](=O)([O-])c2c(F)cc(Br)cc2F)CC1,/,3%,/,/,/,/,/
O=c1[nH]sc2ccccc12,19µM*,2%,-3%,1%,-1,21µM*,27µM*

# Screening results from PubChem.
